In ChEMBL document CHEMBL4513216, “Probing the Open Global Health Chemical Diversity Library for Multistage-Active Starting Points for Next-Generation Antimalarials” (ACS Infect Dis, 2020):
In all, about 68,000 compounds went through this assay and about 2,700 (4%) showed an effect of 50% or more. This is one part of a sample in which strong results are shown more often than they occur.

The compounds below were run on Plasmodium berghei (assay: Screen against P. berghei liver stage (PbLuc), transformed with Luciferase, at 2uM). Conditions: tested at 2 uM.
Assay type: functional, HepG2
`NC(=O)CC1CCN(CC(O)c2ccc(Br)cc2)CC1` (stereo not given) was tested, and the INHIBITION was -58.06%. `CN(C)CCN1CCN(Cc2cccs2)Cc2cccnc21` was tested, and the INHIBITION was 31.96%. `CCc1ccc(CN(C)C(=O)c2cnc3c(c2)nc(N)n3CC)nc1` was tested, and the INHIBITION was 17.5%. `O=S(=O)(NCC1(O)CCCC1)c1ccccc1Br` gave an INHIBITION of 32.07%. `CCc1ccccc1CN1CC[C@@H](NC(=O)c2cccnc2)[C@H](O)C1` gave an INHIBITION of -44.59%. `COCC1(C(=O)N[C@H]2CN(c3noc(C)n3)C[C@@H]2C2CC2)CCC1` showed an INHIBITION of 21.28%. Work on `CN(CCOCC1CC1)C(=O)Nc1ccc(C#N)c(Cl)c1` yielded an INHIBITION of -47.52%. In the case of `Cc1cc(C)n(C2CN(Cc3noc(C4CC4)n3)C2)n1`, the INHIBITION is reported as -14.28%. `Cc1ccc2nc(C)c(C)c(C(=O)NCCCn3cnnc3)c2c1` gave an INHIBITION of 10.78%. `O=C(C1CCC1)N1CCCC(c2ccnc(Nc3cnccn3)n2)C1` (stereo not given) was tested, and the INHIBITION was 57.82%. In the case of `CC(C)(C)c1ccc(-n2ncc3c2CCCC3N)cc1` (stereo not given), the INHIBITION is reported as 46.95%. Compound `N#CCCN(c1ccc(F)cc1)S(=O)(=O)CC1CCCCO1` (stereo not given) has an INHIBITION of -7.39%. With `Cc1ccc(S(=O)(=O)NC[C@H]2OC[C@@H](NCc3ccncc3)[C@@H]2O)cc1` the INHIBITION was 16.47%. For `O=C(C1CC1)N1CCN2C[C@H](c3ccccc3)[C@@H](CO)[C@H]2C1`, the INHIBITION was 7.41%. `CN1CC(=O)N(c2cccc(F)c2)CC12CCN(S(=O)(=O)C1CC1)C2` (stereo not given) showed an INHIBITION of -12.36%. `Cc1cc2n(n1)CCN(c1nc(N(C)C)nc3c1CCNC3)C2` gave an INHIBITION of 15.46%. Compound `CC(C)N1CCC(CC(=O)N2CCN(Cc3nccn3C)CC2)CC1` has an INHIBITION of 29.41%. In the case of `O=C1CC[C@@H](C(=O)N2CCc3[nH]nc(COc4cccc(Cl)c4)c3C2)N1`, the INHIBITION is reported as 51.85%. `CS(=O)(=O)CCN1CCSCC1c1ccc(Cl)cc1` (stereo not given) gave an INHIBITION of 5.28%. Work on `Cc1nc(C(=O)N2CCC(c3cc(CCO)n(C)n3)C2)co1` (stereo not given) yielded an INHIBITION of -13.45%. With `c1cncc(-c2ncnc3c2CCN(Cc2cccs2)CC3)c1` the INHIBITION was 24.42%. `CC(C)NS(=O)(=O)c1cc(C(=O)O)cc(-c2ccccc2C#N)c1` gave an INHIBITION of -10.44%. `CCn1ccc(NS(=O)(=O)c2cccc(COC)c2)n1` gave an INHIBITION of -85.71%. For `CN(C)C(=O)CN1CC[C@H]2CN(S(C)(=O)=O)C[C@@H]2C1=O`, the INHIBITION was 21.06%. For `c1ccc(COc2ccccc2CNC2CCc3ncnn3C2)cc1` (stereo not given), the INHIBITION was 11.95%. `CCc1[nH]ncc1C(=O)N1CCCC(n2nc(C)nc2C)C1` (stereo not given) was tested, and the INHIBITION was 54.85%. For `COCCN1CCOCC12CCN(c1cnccn1)CC2`, the INHIBITION was 10.71%. `O=C(Nc1ccccc1)NC1CCN(C2CCOC2)CC1` (stereo not given) was tested, and the INHIBITION was -22.24%. In the case of `Cc1ccc(-n2cc3[nH]c(=O)[nH]n3c2=O)cc1`, the INHIBITION is reported as -15.37%. With `Nc1nccnc1C1CN(C(=O)c2cnc(C3CC3)nc2)CCO1` (stereo not given) the INHIBITION was 39.9%. `Fc1cccc(CN2CCOCC3(CCN(C4CCOCC4)C3)C2)c1` (stereo not given) showed an INHIBITION of 30.29%. In the case of `Cc1cccc(CN2C[C@@H]3CN(C(=O)c4cnoc4C)C[C@@H]3C2=O)n1`, the INHIBITION is reported as 35.89%. `COc1ccccc1Oc1ncccc1CNC(=O)C1(C)CCCNC1` (stereo not given) gave an INHIBITION of 43.27%. With `N[C@H]1CN(C(=O)c2ccc(Cl)cc2F)C[C@@H]1C1CC1` the INHIBITION was 19.54%. `Cc1ccccc1CN1CCCC1c1cccc(Nc2nccs2)n1` (stereo not given) was tested, and the INHIBITION was 15.61%. In the case of `O=C(Nc1cc(C(F)(F)F)c[nH]c1=O)c1ccco1`, the INHIBITION is reported as 56.67%. For `CCOc1ccc(C(=O)N(C)Cc2nccn2CC(F)(F)F)cc1`, the INHIBITION was 52.57%. With `CCOCCC(=O)N(Cc1ccncc1)C(C)CC` (stereo not given) the INHIBITION was -35.26%. `COc1ccc(C)cc1-n1c(COC(C)C)n[nH]c1=O` showed an INHIBITION of -19.78%. Compound `CN(C)C(=O)CN1CCN(c2ncccn2)[C@@H]2CS(=O)(=O)C[C@@H]21` has an INHIBITION of 58.69%. For `O=S(=O)(c1c(Cl)nc2sccn12)N1CCCC2(CCNC2)C1` (stereo not given), the INHIBITION was 12.83%. Compound `CN(Cc1ccc2nsnc2c1)CC1(O)CNCCOC1` (stereo not given) has an INHIBITION of -1.57%. `COc1ccc(Cl)cc1CS(=O)(=O)CC(=O)N(C)Cc1ccccc1F` gave an INHIBITION of 51.94%. `CCCSCC(=O)N1C[C@@H]2CC[C@H]1CN(Cc1cccnc1)C2` gave an INHIBITION of 16.1%. `Cc1cc(C(F)(F)F)nn1C(C)C(=O)NN1CCN(C)CC1` (stereo not given) gave an INHIBITION of 32.88%. `CN(C)S(=O)(=O)N1C[C@H]2CC[C@@H](C1)N(Cc1cccc(C#N)c1)C2` showed an INHIBITION of -19.83%. `COC(=O)c1cccc2nc([C@H]3CCN(C4CCN(C)CC4)C3)oc12` gave an INHIBITION of 21.06%. Work on `COc1ccc2c(ccn2CCC(=O)NCc2ccc(C(=O)O)cc2)c1` yielded an INHIBITION of 42.94%. For `CC(C)N1CCC2(CC1)CC(CC(N)=O)c1ccc(F)cc12` (stereo not given), the INHIBITION was -94.52%. With `Cn1nccc1C(=O)N1CCN(C(=O)C2CC2)[C@@H]2CS(=O)(=O)C[C@@H]21` the INHIBITION was 17.73%. Compound `CCN(C)C[C@@H]1CN(S(=O)(=O)c2ccc(OC)cc2)C[C@@H]1CO` has an INHIBITION of 76.82%. In the case of `CCNC(=O)NC(C)(C)C(=O)NCCc1csc2ccccc12`, the INHIBITION is reported as 32.03%. `CC(C)c1nc(C2CCCN2Cc2ccccc2C#N)no1` (stereo not given) showed an INHIBITION of -17.71%. With `Cn1cnc(S(=O)(=O)N2CC3(CCN(c4ccccc4)C3)C2)c1` the INHIBITION was 15.42%. `CC(C)c1nnc2n1CCN(Cc1nc(-c3ccoc3)no1)C2` showed an INHIBITION of 7.01%. Compound `CN(C)CCCNC(=O)c1cnc(Cc2ccc(F)cc2)s1` has an INHIBITION of -12.27%. Compound `CC(C)CNC(=O)[C@H]1CCS(=O)(=O)[C@@H]2CN(Cc3ccc(Cl)cc3)C[C@H]12` has an INHIBITION of 8.13%. With `c1ccc2oc(CCCN3CCOC(Cn4cccn4)C3)nc2c1` (stereo not given) the INHIBITION was 14.11%. Compound `c1csc(CN2CCC3(CCOCC3COCC3CC3)CC2)n1` (stereo not given) has an INHIBITION of -23.51%. Work on `CCN(CCNC(=O)C1CCN(C(C)=O)CC1)c1ccccc1C` yielded an INHIBITION of 31.13%. Work on `CC(C)(C)c1cc(C[C@H]2CNCC[C@H]2CC(=O)N2CCCCC2)no1` yielded an INHIBITION of -13.88%. With `Cc1noc(C)c1CNC(=O)N(C1CC1)C(C)c1ccco1` (stereo not given) the INHIBITION was 50.91%. With `N#Cc1ncn(CCC(=O)Nc2ccc(F)c(F)c2)n1` the INHIBITION was 57.92%. `N[C@H]1CN(C(=O)c2ccc3[nH]c(=O)c(=O)[nH]c3c2)C[C@@H]1c1ccccc1` showed an INHIBITION of -6.88%. Compound `CC(C)c1ccc(CN2C(=O)C3(CCNCC3)Nc3ccccc32)cc1` has an INHIBITION of 6.72%. `COc1nc2ccccc2cc1C1CC(=O)Nc2n[nH]c(C3CCC3)c21` (stereo not given) gave an INHIBITION of 13.51%. `CC(CC(=O)NCCCn1cccn1)c1cccnc1` (stereo not given) was tested, and the INHIBITION was 74.51%. For `O=C(NCc1cccnc1)[C@@H]1CC[C@@H]2[C@@H](CCN2c2ncccn2)O1`, the INHIBITION was 25.5%. With `O=C(c1ccsc1)N1CCN2C[C@H](OCc3ccccn3)C[C@H]2C1` the INHIBITION was 53.08%. Compound `CNc1nc(C)cc(NC2CCCN(C3Cc4ccccc4C3)C2)n1` (stereo not given) has an INHIBITION of 58.03%. Compound `CN1[C@@H](C(=O)NCC2CC2)C[C@@H]2CN(Cc3ccoc3)C[C@@H]21` has an INHIBITION of 40.83%. With `CC(C)n1cnc2c(-c3cccnc3)nc(C3CCNCC3)cc21` the INHIBITION was -17.24%. Compound `O=C1NCCCCC1Sc1nnc(N2CCCC2)n1C1CC1` (stereo not given) has an INHIBITION of -20.55%. For `Cc1nc(CCNC(=O)NCC(c2ccco2)N(C)C)cs1` (stereo not given), the INHIBITION was 34.73%. For `Cc1ccc(C(=O)N2CCCC(n3cncn3)C2)o1` (stereo not given), the INHIBITION was 14.17%. `O=C(NCCOc1ccccc1)NCC(O)c1cccs1` (stereo not given) gave an INHIBITION of -85.29%. With `Cn1nc(C(=O)N2CCC(Oc3ccc(C#N)cn3)CC2)ccc1=O` the INHIBITION was 37.08%. In the case of `c1cncc(COCC2CN(Cc3ccsc3)Cc3ccnn3C2)c1` (stereo not given), the INHIBITION is reported as -10.99%. In the case of `O=C(C1CCOC1)N1CCN(Cc2ccncc2)c2ncccc2C1` (stereo not given), the INHIBITION is reported as 31.08%. For `Cc1cc(C)c(CNC(=O)NC(C)c2ccc3c(c2)CCC3)c(=O)[nH]1` (stereo not given), the INHIBITION was 50.05%. In the case of `O=C(NCc1ccccn1)[C@@H]1CCO[C@@H]2CCN(Cc3ccoc3)C[C@H]21`, the INHIBITION is reported as 11.08%. Compound `COc1c(C2CCCN2CC(=O)N(C)Cc2ccco2)c(C)nn1C` (stereo not given) has an INHIBITION of 5.39%. Work on `COCCN1C(=O)CC[C@@H]2[C@H]1CCN2Cc1ccc(C)s1` yielded an INHIBITION of 10.17%. With `COc1cc2[nH]c(=O)c(CN3CCC[C@H]3CO)cc2c(OC)c1OC` the INHIBITION was 63.1%. `COCCN(Cc1nc2c(cnn2C)c(=O)[nH]1)C(C)c1ccccc1` (stereo not given) was tested, and the INHIBITION was 68.24%. `Cc1nn(CCO)c(C)c1CNCc1cccnc1N(C)C` gave an INHIBITION of 23.42%. `CCOCCOC(C)C(=O)NCc1cn2cc(Cl)ccc2n1` (stereo not given) gave an INHIBITION of 52.74%. `CCC[C@H]1CN(S(=O)(=O)c2c(C)noc2C)C[C@@H]1N` was tested, and the INHIBITION was 51.31%. In the case of `O=S(=O)(C1CC1)N1CCCn2nnc(Cn3cccc3)c2C1`, the INHIBITION is reported as 23.81%. Compound `CCOCC1CN(Cc2cnn(C)c2)Cc2nn(C)cc21` (stereo not given) has an INHIBITION of 19.44%. Compound `O=C(NCC1(c2ccc(F)cc2)CC1)N1CCC2(CCOC2)C1` (stereo not given) has an INHIBITION of -21.09%. With `Cc1occc(=O)c1OCc1noc(C(=O)NC(C)C)n1` the INHIBITION was 2.06%. In the case of `CN(C)S(=O)(=O)N1CC[C@]2(C[C@H](OCc3ccncc3)CO2)C1`, the INHIBITION is reported as 9.65%. `COc1ncccc1NC(=O)N1CCCC1c1cc(C)no1` (stereo not given) showed an INHIBITION of 29.19%. `CCOC(=O)CSc1ccc(-c2nc(C)no2)cn1` was tested, and the INHIBITION was 70.75%. `COc1ccc(Br)c(C(=O)NCC2CC2)c1` showed an INHIBITION of 9.21%. For `CC(NC(=O)C1CCN(S(N)(=O)=O)CC1)c1cccc(OC(F)F)c1` (stereo not given), the INHIBITION was 1.42%. `NS(=O)(=O)N1CCC(C(=O)Nc2cccc(OC(F)F)c2)CC1` gave an INHIBITION of 50.98%. `O=C(Nc1cccc(OC(F)F)c1)C1CN(S(=O)(=O)C2CC2)C1` was tested, and the INHIBITION was 21%. Compound `CN(C)C[C@@H]1C[C@@H]2CN(C(=O)c3ccoc3)CC[C@@H]2N1CC1CC1` has an INHIBITION of -72.76%. Work on `C=Cc1ccc(C(=O)N2CCCC(Nc3ccccc3)C2)cc1` (stereo not given) yielded an INHIBITION of 43.86%. With `CN(C)S(=O)(=O)N1CCC(C(O)c2ccc(Cl)cc2)CC1` (stereo not given) the INHIBITION was 24.36%. For `CCN(C)S(=O)(=O)N1CCC(C(O)c2ccc(Cl)cc2)CC1` (stereo not given), the INHIBITION was -11.41%. `CCN(C)S(=O)(=O)N1CCC(C(O)c2ccc(F)cc2)CC1` (stereo not given) showed an INHIBITION of 52.98%. With `CCCn1nc2c(cc1=O)CN(Cc1nnc(C3CC3)o1)CC2` the INHIBITION was -7.73%.
